This is a sample that favours compounds with a hit; in the whole collection about 13% have one here.
USP30 inh = inhibitors of human USP30 deubiquitinase; inhibition, % at 25 µM; AID 1645860; 47,000 compounds, 5.3% hits; Q70CQ3; purified USP30, Ub-rhodamine cleavage fluorescence
OTUD3 block = inhibitors of human OTUD3 deubiquitinase | Q5T2D3 | 47,000 compounds, 0.7% hits | inhibition, % at 25 µM | purified OTUD3, Ub-rhodamine fluorescence, 2 h
USP17 block = inhibitors of human USP17 deubiquitinase; A8MUK1; purified USP17, Ub-rhodamine cleavage fluorescence, 3 h; inhibition, % at 50 µM; 47,000 compounds, 6.5% hits; AID 1645855
USP8 inh = blocks human USP8 ubiquitin-rhodamine cleavage; AID 1645853; purified USP8, Ub-rhodamine cleavage fluorescence, 30 min; inhibition, % at 20 µM; 47,000 compounds, 4.2% hits; P40818
Target sequence (P40818 whole entry, looked up): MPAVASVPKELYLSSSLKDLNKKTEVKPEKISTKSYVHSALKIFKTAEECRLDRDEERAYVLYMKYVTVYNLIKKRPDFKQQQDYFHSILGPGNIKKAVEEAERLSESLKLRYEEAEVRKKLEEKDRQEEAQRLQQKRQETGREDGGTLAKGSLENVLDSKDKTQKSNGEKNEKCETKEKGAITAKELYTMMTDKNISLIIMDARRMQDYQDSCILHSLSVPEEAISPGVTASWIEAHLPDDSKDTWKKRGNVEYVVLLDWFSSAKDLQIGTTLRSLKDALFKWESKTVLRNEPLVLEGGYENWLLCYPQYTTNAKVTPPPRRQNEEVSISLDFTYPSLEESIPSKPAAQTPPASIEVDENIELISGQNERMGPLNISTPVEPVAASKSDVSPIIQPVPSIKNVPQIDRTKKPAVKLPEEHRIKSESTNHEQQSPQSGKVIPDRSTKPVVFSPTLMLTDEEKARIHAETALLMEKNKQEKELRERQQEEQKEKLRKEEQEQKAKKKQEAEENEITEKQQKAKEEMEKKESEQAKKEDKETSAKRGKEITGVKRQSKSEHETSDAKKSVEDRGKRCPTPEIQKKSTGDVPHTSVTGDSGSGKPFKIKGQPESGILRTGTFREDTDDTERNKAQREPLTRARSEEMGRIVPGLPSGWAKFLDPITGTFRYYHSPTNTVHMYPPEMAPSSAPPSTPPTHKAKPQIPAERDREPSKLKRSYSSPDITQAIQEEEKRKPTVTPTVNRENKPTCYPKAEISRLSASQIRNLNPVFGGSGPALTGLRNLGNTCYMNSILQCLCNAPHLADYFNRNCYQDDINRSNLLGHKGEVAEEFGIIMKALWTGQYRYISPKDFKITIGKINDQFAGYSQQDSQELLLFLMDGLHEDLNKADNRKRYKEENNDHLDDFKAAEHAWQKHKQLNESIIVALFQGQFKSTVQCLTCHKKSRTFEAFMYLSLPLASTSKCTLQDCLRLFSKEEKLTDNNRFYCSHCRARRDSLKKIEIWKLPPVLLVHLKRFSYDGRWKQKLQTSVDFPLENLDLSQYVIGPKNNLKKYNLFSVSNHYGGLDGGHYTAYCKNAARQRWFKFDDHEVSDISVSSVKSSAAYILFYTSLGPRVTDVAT
USP28 block = blocks human USP28 ubiquitin-rhodamine cleavage. purified USP28, Ub-rhodamine cleavage fluorescence, 30 min. inhibition, % at 25 µM. AID 1645857. 47,000 compounds, 3% hits
A number is an active result; 0 = inactive; - = not tested or not shown. Cut-off read from the data, not from the text of the source: active = inhibition above about 30%; inactive = the rest.

SMILES	USP30 inh	OTUD3 block	USP17 block	USP8 inh	USP28 block
O=c1[nH]c(N2CCCCC2)nc2c1CCN(Cc1cccn1-c1cccnc1)C2	0	0	0	0	0
O=C(NCc1ccccn1)C1CCN(c2cncnc2N2CCCCC2)CC1	0	0	0	0	40.6
O=C(NC1CCCCCC1)c1cccc(S(=O)(=O)Nc2cc(C(F)(F)F)ccc2Cl)c1	31	0	33	0	0
CC1CCCN(C(=O)CN2C(=O)COc3cc(S(=O)(=O)N4CCCC4)ccc32)C1 (configuration not stated)	0	0	0	0	0
COc1cccc(NC(=O)c2cc(-c3cccs3)on2)c1	34	0	39	0	32
O=C(CNC(=O)c1ccc2nc(-n3cccc3)sc2c1)NCc1ccccc1	0	0	0	39	0
COc1ccccc1CNC(=O)Nc1cccc2ccccc12	30	0	53	71	0
COC(=O)c1ccc(N2CCN(C(C)=O)CC2)c(NC(=O)c2ccc(OCc3ccccc3)cc2)c1	0	0	0	0	0
CCn1cc(C(=O)NCc2cnc(C3(C)CCCCO3)nc2)cn1 (configuration not stated)	0	0	0	0	0
CCn1c(SCCOc2ccccc2)nnc1-c1ccc2c(c1)OCCO2	0	0	0	0	31
O=C(NCc1cccnc1)c1ccc(Cn2cnc3ccccc3c2=O)o1	0	0	0	0	0
COc1ccc(C2C(C(=O)N3CCCCC3)=C(C)Nc3nc4ccccc4n32)cc1 (configuration not stated)	0	0	0	0	0
COc1ccc(N(CC(=O)Nc2cccc(F)c2)S(=O)(=O)c2ccc(OC)c(OC)c2)cc1	51	0	36	0	0
O=C(Cn1ccc2ccccc21)NCc1ccccn1	0	0	0	0	0
Cc1nc2ccc(NC(=O)COc3ccccc3[N+](=O)[O-])cc2s1	57	0	-	44	0
CSc1ccccc1C(=O)Nc1sc2c(c1C(N)=O)CCC(C)C2 (configuration not stated)	0	0	80.0	0	0
CCc1ccc(NC(=O)N2C[C@H]3C[C@H](C(=O)NC(C)C)[C@@H](C2)O3)cc1	0	0	0	0	0
CC(=O)c1c(C)[nH]c(C(=O)N2CCCC2c2ccc3c(c2)OCCCO3)c1C (configuration not stated)	0	0	0	0	0
CC(C)=CCC/C(C)=C/Cc1c(O)cc2c(c1O)C(=O)OC2	0	79	63	57	74
O=C(Cn1c(=O)n(CCC(=O)N2CCc3ccccc3C2)c(=O)c2ccccc21)NCc1ccccc1Cl	52.7	0	76.7	90.2	49.1
Cc1ccc(CNC(=O)c2cnn(-c3ccc([N+](=O)[O-])cc3)c2C2CCNCC2)cc1	44.4	0	0	0	0
COc1cc2c(cc1OC)-c1c(c(C(=O)N3CCCC3)nn1-c1ccccc1F)C2	99	0	76	0	76
O=c1ccc(-c2noc(-c3ccc4cc[nH]c4c3)n2)c[nH]1	0	0	59	51	0
COc1ccc(C)cc1NC(=O)C1CC(=O)Nc2nc(SCc3ccccc3)nn21 (configuration not stated)	0	0	53	0	0
O=C(CC1CCCCC1)N1CCCC(c2nn(CCOc3ccccc3)c3nccnc23)C1 (configuration not stated)	34.6	0	0	0	0
SMILES	USP30 inh	OTUD3 block	USP17 block	USP8 inh	USP28 block
Cc1cccc(OCC(=O)NCC(c2ccc3c(c2)CCCN3C)N2CCOCC2)c1 (configuration not stated)	0	0	0	0	0
CCC(=O)Nc1ccccc1-c1nc2ccccc2n(CC(=O)Nc2cc(OC)ccc2OC)c1=O	85.3	0	45.1	0	39.8
Cc1ccc(Cn2nnc(-c3noc(-c4ccc[nH]4)n3)c2C)cc1	0	0	0	0	62
Cc1noc(C)c1CNC(=O)c1ccc2c(c1)OCO2	0	0	0	0	0
Cc1cccc(C(=O)N2CC(C(=O)NC3CCCCC3)C3(CCOCC3)C2)c1 (configuration not stated)	0	0	0	0	0
O=C(c1cn2cc(Cl)ccc2n1)N1CCC(Cc2ccccc2)CC1	30	0	0	0	0
Cc1cc(C)c(S(=O)(=O)N2CCN=C2N2CCCCC2)cc1C	0	0	0	0	0
O=C(Nc1ccc(O)cc1)c1cccn2c(-c3ccccc3F)nnc12	0	0	0	56	37
COc1cccc2c1C(=O)c1ccc3c(c1C2=O)C(=O)CC(C)(O)C3 (configuration not stated)	0	0	62.2	0	0
Cc1cccc(CSc2nc3nc4c(cn3n2)C(=O)CC(C)(C)C4)c1	35.1	0	0	0	0
COc1ccc(Cl)cc1Nc1cc(C)c2ccccc2n1	0	0	0	0	0
O=C(c1cc(-c2cccnc2)nc2ccccc12)N1CCSCC1	0	0	0	0	0
CCCn1c(=O)n(CC(=O)c2ccccc2F)c2c(C(N)=O)nc(-c3ccco3)nc21	0	0	61.9	58.8	0
O=C(COc1ccc2oc3c(c2c1)CCCC3)Nc1ccccc1N1CCCCC1	0	0	0	0	0
CO[C@@H]1C[C@@H](O)/C=C/C=C/C=C\[C@H](C)[C@@H]([C@@H](C)[C@@H](O)C[C@@H](C)O)OC(=O)/C=C/C=C\C=C/C(C)=C[C@@H](C)[C@@H](O)/C=C\C=C\c2coc(n2)[C@@H]1C	0	0	0	0	0
COc1cc(NC(=O)c2ccco2)c(OC)cc1NC(=O)CN1CCCCC1	0	0	0	0	0
COc1cc(Cl)c(C)cc1NC(=O)c1nc2nccc(C)n2n1	0	0	0	0	0
O=c1c2ccccc2oc2nc(-c3cccs3)n(-c3ccccc3)c(=O)c12	33	0	57	98	0
CC(=O)c1cccc(NC(=O)Nc2ccc(-c3nnc(-c4ccccc4)o3)cc2)c1	0	0	0	0	0
O=C(CC(C(=O)Nc1ccc2c(c1)OCO2)C(=O)c1ccccc1)Nc1ccc(Cl)cc1F (configuration not stated)	59	0	34	0	0
O=C(/C=C/c1ccccc1)Nc1cnc(N2CCOCC2)nc1	-	0	0	0	-
CN(Cc1ccccc1)C(=O)Cn1c(=O)[nH]c2c(-c3ccccc3)c[nH]c2c1=O	0	0	0	46	0
COc1ccc(OC)c(NC(=O)CN2CCC(c3nc4ccccc4[nH]3)CC2)c1	0	0	0	0	0
C/C1=C/C=C/[C@H](C)[C@H](O)[C@@H](C)[C@@H](O)[C@@H](C)[C@H](O)[C@H](C)[C@@H](O)[C@@H](C)/C=C(/C)C(=O)c2c(O)c(C)cc3c2C(=O)C=C(NC1=O)C3=O	0	0	51	0	0
COc1ccc(C(CC(=O)Nc2ccc(Cl)cc2F)NC(=O)C(F)(F)F)cc1 (configuration not stated)	0	0	31	0	0
SMILES	USP30 inh	OTUD3 block	USP17 block	USP8 inh	USP28 block
COc1cccc(-c2nc3c(s2)CN(C(=O)C2CCC2)CC3)c1	0	0	0	0	0
O=C1C=CC(=O)[C@@]23O[C@@]12C1(Oc2cccc4cccc(c24)O1)[C@@H]1O[C@@H]1[C@@H]3O	0	0	0	0	0
CC1(C)CC[C@]2(C(=O)O)CC[C@]3(C)C(=CCC4[C@@]5(C)CC[C@H](O)[C@@](C)(CO)C5CC[C@]43C)[C@@H]2C1 (some centres not stated)	83.9	80.7	94.9	0	81.8
Cc1nonc1COc1ccccc1C(=O)N1CCC[C@]2(C[C@@H](Oc3cccc(F)c3)CO2)C1	0	0	0	0	0
Cc1nc(-c2ccccc2)sc1C(=O)/C=C/c1c(F)cccc1Cl	0	0	0	0	0
COc1ccc2nc(N3CCCN(S(=O)(=O)c4ccc(Cl)c(F)c4)CC3)c(C#N)cc2c1	0	0	0	0	0
O=C(CSc1nnc(-c2ccncc2)o1)N1CCCc2ccccc21	32	0	0	0	0
